Assay outcomes (PubChem)
Only some compounds are listed: those with a hit (about 0.99% of all), similar ones and a draw of the others.
Cdc25B block – inhibitors of human Cdc25B phosphatase; P30305; recombinant Cdc25B, OMFP fluorescence Ex485/Em525; inhibition, %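 (compounds tested at 10 µM final in the well)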; 65,000 compounds, 0.1% hits; AID 368; in the data active = inhibition above about 50%
Target sequence (P30305 whole entry, looked up): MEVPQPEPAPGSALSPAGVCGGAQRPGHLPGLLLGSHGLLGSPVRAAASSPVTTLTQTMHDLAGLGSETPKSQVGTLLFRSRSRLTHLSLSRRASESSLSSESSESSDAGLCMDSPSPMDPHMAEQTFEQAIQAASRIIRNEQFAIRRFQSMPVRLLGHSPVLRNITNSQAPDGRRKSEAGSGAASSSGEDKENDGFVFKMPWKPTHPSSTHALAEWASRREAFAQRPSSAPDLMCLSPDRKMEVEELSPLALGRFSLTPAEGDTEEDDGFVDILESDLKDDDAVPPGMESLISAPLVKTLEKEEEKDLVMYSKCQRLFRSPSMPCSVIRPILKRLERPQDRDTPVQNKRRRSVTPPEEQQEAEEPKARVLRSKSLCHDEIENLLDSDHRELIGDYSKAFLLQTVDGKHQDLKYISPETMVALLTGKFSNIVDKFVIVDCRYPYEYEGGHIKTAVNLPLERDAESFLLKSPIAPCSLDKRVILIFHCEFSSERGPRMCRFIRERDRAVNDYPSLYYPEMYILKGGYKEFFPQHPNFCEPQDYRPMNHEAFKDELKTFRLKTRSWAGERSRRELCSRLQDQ
MKP-1 inh – human dual specificity phosphatase 1 inhibition. P28562. recombinant MKP-1, OMFP hydrolysis fluorescence. inhibition, %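 (compounds tested at a single concentration somewhere between 10 and 100 µM)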. 65,000 compounds, 0.15% hits. AID 374;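 active = inhibition above about 50%, limit read from the data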;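 note: 0% = DMSO max control wells and 100% = wells with enzyme stopped by NaOH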
PKA kinase inh – PKA (human) kinase inhibition. PKA Kemptide phosphorylation, Kinase-Glo ATP luminescence. 65,000 compounds, 0.1% hits. AID 524. P17612. inhibition, % at 6 µM;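 active = inhibition above the screen-wide mean inhibition plus 3 SD, cut at about 21% in these data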
Hsp90 inh – displaces geldanamycin probe from tumor Hsp90; P07900; NCI-N417 lysate Hsp90, Cy3B-geldanamycin FP displacement; inhibition, % at 30 µM; 64,000 compounds, 0.35% hits; AID 429;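 active = inhibition above 50%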;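 note: 0% = tracer plus lysate wells and 100% = tracer alone without lysate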
SK-BR-3 tox 24h – SK-BR-3 proliferation inhibitors | 41,000 compounds, 0.47% hits | viability, % at 10 µM | SK-BR-3 viability, CellTiter-Glo ATP luminescence, 24 h; active compounds read low;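 active = viability at or below the median of all test compounds minus 3 SD, in both replicates if run twice, cut at about 45% in these data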;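 note: 100% = median untreated cell wells and 0% = median positive control drug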
ROCK2 blocker – blocks human Rho kinase 2 activity; O75116; purified ROCK2, Kinase-Glo ATP depletion luminescence; inhibition, % at 6 µM; 60,000 compounds, 0.35% hits; AID 604;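 active = inhibition above the screen-wide mean inhibition plus 3 SD, cut at about 18% in these data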;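 note: plate controls were DMSO wells for no effect and Y-27632 control wells after no-enzyme background subtraction for full effect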
Active calls of the source: *; · = no result shown.

SMILES | Cdc25B block | MKP-1 inh | PKA kinase inh | Hsp90 inh | SK-BR-3 tox 24h | ROCK2 blocker
COc1ccc2nc(C)cc(NN=Cc3cccnc3)c2c1 | · | · | · | 1 | · | ·
O=c1ccc2ccc(O)c(O)c2o1 | · | · | · | 69* | · | ·
C1=CC2c3ccccc3NC(c3ccncc3)C2C1 (stereo not given) | 4 | -14 | 6 | -9 | 94 | 4
Nc1ncnc2c1ncn2[C@@H]1O[C@H](COP(=O)(O)OP(=O)(O)OP(=O)(O)OP(=O)(O)OC[C@@H]2O[C@H](n3cnc4c(N)ncnc43)C(O)[C@@H]2O)[C@H](O)C1O (stereo not given in full) | · | · | · | 11 | · | ·
CCc1ccccc1NC(=O)CN1C(=O)C2CCCN2c2ncc(Cl)cc21 (stereo not given) | -6 | 4 | 0 | -6 | 96 | 0
Cc1nc2ccc(S(=O)(=O)NC(C(=O)NCc3ccco3)C(C)C)cc2s1 (stereo not given) | 60* | 13 | -6 | -3 | · | -1
CCOC(=O)N1CCC(NC(=O)c2cn(-c3ccc(OC)cc3)c(=O)c3ccccc23)CC1 | -3 | 15 | 5 | -3 | · | 0
NC(=O)C1CCN(C(c2ccccc2Cl)c2nnnn2Cc2ccc3c(c2)OCO3)CC1 (stereo not given) | -4 | 23 | 10 | -2 | 85 | 7
COc1ccc(S(=O)(=O)N(C)CC(=O)N2CCC(C(N)=O)CC2)cc1Cl | -4 | -28 | 6 | 73* | 90 | 9
N#CC1=C(N)N2C(=C(C#N)C13CCCCC3)SC1CCCCC12O (stereo not given) | 63* | 3 | -1 | -5 | · | 5
CCOC(=O)CNc1nc(C#N)nc(N2CCOCC2)n1 | -12 | -28 | 14 | -4 | 84 | 8
CCc1ccccc1NC(=O)CN(c1cccc(OC)c1)S(C)(=O)=O | 1 | 2 | 8 | -1 | · | 4
N#C/C(C(=O)NCc1ccccc1)=C1\SC(CCO)C(=O)N1c1ccccc1 (stereo not given) | 84* | -13 | 6 | -3 | 76 | 11
O=c1[nH]c(C2CCCN(S(=O)(=O)c3ccccc3)C2)nc2c1nnn2Cc1ccccc1F (stereo not given) | 17 | 24 | 12 | 4 | 31* | 6
COCc1cc(C)nc(Nc2ccc(C)cc2C)c1C#N | -7 | -7 | 6 | 0 | 38* | 4
CS(=O)(=O)c1nc(-c2ccco2)cc(C(F)(F)F)n1 | -1 | 1 | 8 | · | 31* | ·
N#C/C(=C\c1ccc(O)c(O)c1)C(=O)NCCCNC(=O)/C(C#N)=C/c1ccc(O)c(O)c1 | · | · | · | 81* | · | ·
CC1CCN(CCCNC(=O)c2cc3sccc3n2C)CC1 | -16 | -4 | 13 | 1 | 42* | 7
CC(C)N(C(=O)CSc1nnc(NC(=O)C2CCC2)s1)C(C)C | -8 | -11 | -2 | 1 | 42* | -1
CCN(CC)CCCNc1cc(OC)cc2ccc(OC)nc12 | · | · | · | 67* | · | ·
Nc1nc(SCc2ccc([N+](=O)[O-])cc2)c2ncn([C@@H]3O[C@H](CO)[C@H](O)C3O)c2n1 (stereo not given in full) | · | · | · | 46 | · | ·
Cc1ccc2[nH]c(C)c(CN(C)C3CCN(C)CC3)c(=O)c2c1 | -8 | 5 | 10 | 3 | 26* | 10
COc1cccc(C2/C(=C(\O)c3c(C)nc4c(C)cccn34)C(=O)C(=O)N2CCCN(C)C)c1OC (stereo not given) | -1 | -8 | -4 | 0 | 105 | 5
Cc1ccc(N(C(=O)C2CCC(=O)N2)C2(C(=O)NC3CCCCC3)CCCCC2)cc1 (stereo not given) | -13 | 8 | 2 | 1 | 86 | ·
CC(NC(=O)CC(O)(C(F)(F)F)C(F)(F)F)c1ccccc1 (stereo not given) | -9 | -5 | 13 | -1 | 87 | 4
SMILES | Cdc25B block | MKP-1 inh | PKA kinase inh | Hsp90 inh | SK-BR-3 tox 24h | ROCK2 blocker
CCOc1cc(C2c3c(n[nH]c3C)C(=O)N2c2ccc(Br)cc2)ccc1O (stereo not given) | -5 | -19 | 11 | -8 | 37* | 1
Oc1cc(O)c2c(c1)O[C@H](c1ccc(O)c(O)c1)[C@@H](O)C2 | · | · | · | 70* | · | ·
CN(C)c1ccc(-c2nn3c(-c4ccccc4Cl)nnc3s2)cc1 | 5 | -1 | 7 | -3 | 83 | 4
CN1/C(=C\C(=O)COc2ccc3c(c2)OCO3)C(C)(C)c2ccccc21 | -8 | 0 | 7 | -49 | 106 | 4
Cc1ccc(C(=O)O[C@H](C(=O)O)[C@H](OC(=O)c2ccc(C)cc2)C(=O)O)cc1 (tested in a mixture with another compound) | · | · | · | -1 | · | ·
O=C1N2CCCc3cccc(c32)C12Nc1ccccc1S2 (stereo not given) | -7 | 13 | 6 | -9 | 83 | 3
COc1cc(NCC(O)CN(CC(C)C)CC(C)C)c2nc(C)ccc2c1 (stereo not given) | · | · | · | 5 | · | ·
O=C(O)c1ccc2c3c(ncnc13)-c1ccccc1C2=O | -1 | -10 | 4 | 90* | 44* | -3
O=C(Cn1nnc(-c2ccccc2)n1)OCc1ccccc1 | 72* | -1 | 6 | -1 | 100 | 5
CC(C)C(NC(=O)C1CCCCC1)C(=O)Nc1ccncc1 (stereo not given) | -10 | 3 | 14 | -5 | 82 | 76*
N#Cc1cccc2cnccc12 | 6 | 4 | 18 | 3 | 91 | 14
CC(=O)NCCc1ccc(S(=O)(=O)NCc2ccc3c(c2)OCO3)cc1 | -8 | 3 | 6 | -1 | 116 | 2
CC(Cc1ccc(O)c(O)c1)C(C)Cc1ccc(O)c(O)c1 (stereo not given) | 3 | 22 | -2 | 103* | 97 | 4
CC1CCN(c2ccc(C(=O)O)cc2N)CC1 | 42 | 13 | -1 | 13 | 43* | -2
O=C(CCCn1c(=O)[nH]c2ccccc2c1=O)NC1CCCCCC1 | -10 | 13 | 0 | -2 | · | -1
Cc1ccc(C(=O)C2COC(=O)C2)cc1 (stereo not given) | -2 | 3 | -3 | -3 | · | ·
CCOC(=O)c1ccc(NC2c3ncccc3C(=O)N2Cc2ccc(F)cc2)cc1 (stereo not given) | -3 | 52* | -2 | -1 | · | -4
Nc1c(S(=O)(=O)c2cccc(Cl)c2)c2nc3ccccc3nc2n1/N=C/c1ccc(O)c(O)c1 | 26 | 33 | 31* | 59* | 2.7* | 1
CC(C)C[C@H](N)c1nnc(S(=O)(=O)Cc2ccc(F)cc2)o1 | -2 | -10 | -4 | -2 | 33* | 0
Cn1c(SCc2ccc(Br)cc2)nnc1-c1ccncc1 | -12 | -5 | 25* | -1 | 90 | 17
COc1ccc(N2C(=O)CSC23C(=O)N2CCCc4cccc3c42)cc1 (stereo not given) | -8 | -18 | -1 | 67* | 87 | 7
CCC(=O)NC1(C(F)(F)F)C(=O)Nc2c1c(=O)n(C)c(=O)n2C (stereo not given) | 60* | 4 | -2 | -2 | 86 | 1
CN1C=CC(=C2C(=O)c3ccccc3C2=O)C=C1 | -13 | 1 | 0 | -2 | · | -1
COc1cc2c(cc1OC)[C@@H](c1ccccc1)CN(C)CC2 | · | · | · | 0 | · | ·
Cc1cc(Cl)ccc1OCc1nc(-c2ccc(O)cc2)n[nH]1 | 0 | 1 | 6 | -5 | 93 | 27*
CCC(=O)Nc1c(C#N)c2nc3ccccc3nc2n1-c1ccc(C)cc1 | 9 | -18 | 6 | -3 | 87 | 10
